# In ChEMBL document CHEMBL4513134, “CO-ADD screening of University of Queensland (Australia) compounds” (2021):
# Measured potencies and affinities stand elsewhere.
# Legend:
# Klebsiella pneumoniae = conditions: Concentration 32 ug.mL-1; ASSAY_TEST Inhibition of Bacterial Growth; detection method Absorption (OD600); MEDIA CAMHB; plate type 384well; NBS; CORNING #3640; time 18 hr
# Candida albicans = conditions: 32 ug/mL
# Cryptococcus neoformans = conditions: Concentration 32 ug.mL-1; ASSAY_TEST Inhibition of Fungal Growth; detection method Resazurin; Absorption (OD600-OD570); plate type 384well; NBS; CORNING #3640
Structure (SMILES),Inhibition (Klebsiella pneumoniae),Inhibition (Candida albicans),Inhibition (Cryptococcus neoformans)
Cn1c([N+](=O)[O-])cnc1C(=O)NCc1ccc(OC(F)(F)F)cc1,21.15%,21.3%,2.62%
CN(C)C(=O)c1ncc([N+](=O)[O-])n1C,22.37%,10.4%,-8.01%
Cn1c([N+](=O)[O-])cnc1C(=O)NCc1ccc(F)cc1,15.94%,7.55%,-24.39%
Cc1ccc(CCNC(=O)c2ncc([N+](=O)[O-])n2C)cc1,27.87%,12.1%,-8.7%
Cn1c([N+](=O)[O-])cnc1C(=O)NCc1cccc(OC(F)(F)F)c1,27.4%,11.6%,-18.54%
CC(NC(=O)c1ncc([N+](=O)[O-])n1C)c1ccc(F)cc1 (stereo not given),14.44%,6.03%,-25.7%
Cn1c([N+](=O)[O-])cnc1C(=O)N1CCCC1,30.2%,7.94%,-19.05%
Cn1c([N+](=O)[O-])cnc1C(=O)N1CCOCC1,22.51%,14.1%,-21.61%
Cn1c([N+](=O)[O-])cnc1C(=O)NCc1ccccn1.O=C(O)C(F)(F)F,22.41%,4.77%,-18.89%
Cn1c([N+](=O)[O-])cnc1C(=O)NC1CC1,0.14%,5.96%,-21.85%
